In all, about 5,500 compounds went through this assay and about 2,000 (36%) were called active. Not shown: some 18% with an inconclusive outcome. Cut-off read from the data, not from the text of the source: active = normalized growth mostly below about 0.91 (no sharp cut-off); inconclusive = no clear call, values can overlap the other calls; inactive = mostly above about 0.92. This is one part of the list.
Assay: chemical genetic growth profiling, strain panel (AID 1159580);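 note: tested at 20 µM; growth read once vehicle control cultures reached saturation at 30 °C; 1 = growth at the plate median or of vehicle wells; lower values mean less growth of the strain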
Conditions: S. cerevisiae deletion strains, growth OD
[1] = locus YHR030C, strain SLT2, active compounds read low
[2] = locus YAL013W, strain DEP1, active compounds read low
[3] = locus YJR075W, strain HOC1, active compounds read low
[4] = locus YMR307W, strain GAS1, active compounds read low
[5] = locus YNL153C, strain GIM3, active compounds read low
[6] = locus YNL322C, strain KRE1, active compounds read low
[7] = locus YPL055C, strain LGE1, active compounds read low

Measured: normalized growth

C=CC[C@@H]1/C=C(\C)C[C@H](C)C[C@H](OC)[C@H]2O[C@@](O)(C(=O)C(=O)N3CCCC[C@H]3C(=O)O[C@H](/C(C)=C/[C@@H]3CC[C@@H](O)[C@H](OC)C3)[C@H](C)[C@@H](O)CC1=O)[C@H](C)C[C@@H]2OC
active: locus YAL021C, strain ccr4, active compounds read low 0.844 | locus YAL026C, strain drs2, active compounds read low 0.6 | locus YBL061C, strain skt5, active compounds read low 1.09 [resistant] | locus YBR171W, strain sec66, active compounds read low 1.14 [resistant] | locus YCL016C, strain dcc1, active compounds read low 0.896 | locus YDR069C, strain doa4, active compounds read low 0.829 | locus YDR137W, strain rgp1, active compounds read low 0.174 | locus YDR195W, strain ref2 0.773 | locus YDR392W, strain spt3, active compounds read low 0.55 | locus YER016W, strain bim1, active compounds read low 0.909 | locus YER155C, strain BEM2 (second series), active compounds read low 0.705 | locus YFR010W, strain ubp6, active compounds read low 0.877 | locus YGL173C, strain kem1, active compounds read low 0.848 | [1] 0.7 | locus YHR079C, strain IRE1, active compounds read low 0.719 | locus YJL095W, strain BCK1 (second series), active compounds read low 0.91 | locus YJL095W, strain BCK1, active compounds read low 0.754 | locus YJL129C, strain trk1, active compounds read low 0.845 | locus YJL164C, strain tpk1, active compounds read low 0.915 | locus YJR066W, strain TOR1, active compounds read low 0.746 | locus YLR113W, strain HOG1, active compounds read low 0.66 | locus YLR262C, strain YPT6 (second series), active compounds read low 0.137 | locus YLR320W, strain mms22, active compounds read low 0.734 | locus YLR342W, strain FKS1, active compounds read low 0.0809 | locus YMR125W, strain sto1, active compounds read low 0.844 | locus YMR205C, strain PFK2, active compounds read low 0.78 | locus YMR231W, strain pep5, active compounds read low 0.176 | locus YNL071W, strain lat1, active compounds read low 0.746 | locus YNL183C, strain NPR1, active compounds read low 0.781 | locus YOR001W, strain rrp6, active compounds read low 0.761 | locus YOR106W, strain vam3, active compounds read low 0.736 | locus YOR231W, strain MKK1, active compounds read low 0.7 | locus YOR270C, strain vph1, active compounds read low 0.514 | locus YPL051W, strain arl3, active compounds read low 0.67 | locus YPL106C, strain sse1, active compounds read low 0.72 | locus YPL256C, strain CLN2, active compounds read low 0.695
inactive: locus YAL030W, strain snc1, active compounds read low 1.02 | locus YBR009C, strain hhf1, active compounds read low 0.946 | locus YBR023C, strain chs3, active compounds read low 1 | locus YBR231C, strain swc5, active compounds read low 0.988 | locus YBR279W, strain paf1, active compounds read low 1.03 | locus YCL011C, strain gbp2, active compounds read low 0.988 | locus YCL069W, strain vba3, active compounds read low 1.02 | locus YCR088W, strain abp1, active compounds read low 0.995 | locus YDL005C, strain med2, active compounds read low 1.04 | locus YDL040C, strain nat1, active compounds read low 1.02 | locus YDR001C, strain nth1, active compounds read low 1.04 | locus YDR159W, strain sac3, active compounds read low 0.974 | locus YDR297W, strain sur2, active compounds read low 1.03 | locus YDR334W, strain swr1, active compounds read low 1.1 | locus YDR335W, strain msn5, active compounds read low 0.96 | locus YEL003W, strain gim4, active compounds read low 0.99 | locus YEL037C, strain rad23, active compounds read low 1.04 | locus YEL061C, strain CIN8 (second series), active compounds read low 1 | locus YER015W, strain faa2, active compounds read low 1.04 | locus YER111C, strain swi4, active compounds read low 1.02 | locus YGL167C, strain pmr1, active compounds read low 1.06 | locus YGL227W, strain vid30, active compounds read low 1.05 | locus YGL240W, strain doc1, active compounds read low 1.06 | locus YGL253W, strain hxk2, active compounds read low 0.983 | locus YHR013C, strain ard1, active compounds read low 0.912 | locus YHR027C, strain rpn1, active compounds read low 1.03 | locus YHR142W, strain chs7, active compounds read low 0.881 | locus YJL092W, strain hpr5, active compounds read low 1.02 | locus YJL115W, strain asf1, active compounds read low 1.05 | locus YJL154C, strain vps35, active compounds read low 1.04 | locus YJL166W, strain qcr8, active compounds read low 0.982 | locus YJL187C, strain SWE1, active compounds read low 1.03 | locus YKL160W, strain elf1, active compounds read low 0.956 | locus YKR026C, strain gcn3, active compounds read low 1.04 | locus YKR091W, strain srl3, active compounds read low 1.04 | locus YLL001W, strain dnm1, active compounds read low 0.932 | locus YLL026W, active compounds read low 1.02 | locus YLL041C, strain sdh2, active compounds read low 1.05 | locus YLR027C, strain aat2, active compounds read low 0.976 | locus YLR221C, strain rsa3, active compounds read low 0.922 | locus YLR258W, strain gsy2, active compounds read low 0.986 | locus YLR357W, strain rsc2, active compounds read low 0.949 | locus YLR370C, strain arc18, active compounds read low 0.936 | locus YLR384C, strain iki3, active compounds read low 1.05 | locus YML120C, strain ndi1, active compounds read low 0.965 | locus YMR058W, strain fet3, active compounds read low 0.995 | locus YMR129W, active compounds read low 1.04 | locus YNL209W, strain ssb2, active compounds read low 1.03 | locus YNL248C, strain rpa49, active compounds read low 1.03 | locus YNL322C, strain KRE1 (second series), active compounds read low 0.962 | locus YNR049C, strain mso1, active compounds read low 1.03 | locus YOR070C, strain gyp1, active compounds read low 0.944 | locus YOR080W, strain dia2, active compounds read low 1.05 | locus YOR083W, strain WHI5, active compounds read low 0.931 | locus YOR265W, strain rbl2, active compounds read low 1.05 | locus YOR290C, strain snf2, active compounds read low 0.894 | locus YPL078C, strain atp4, active compounds read low 0.951 | locus YPL240C, strain hsp82, active compounds read low 1.03

N[C@@H](Cn1ccc(=O)[nH]c1=O)C(=O)O
inactive: [2] 0.988 | locus YAL040C, strain CLN3, active compounds read low 1.06 | locus YCL061C, strain MRC1 (second series), active compounds read low 1 | locus YDR363W, strain ESC2, active compounds read low 1 | locus YER002W, strain NOP16, active compounds read low 0.995 | [3] 0.97 | [4] 0.978 | locus YNL128W, strain TEP1, active compounds read low 1 | [5] 1.03 | locus YNL175C, strain NOP13, active compounds read low 0.995 | locus YNL197C, strain WHI3, active compounds read low 1 | locus YNL224C, strain SQS1, active compounds read low 1.01 | [6] 0.975 | locus YOR083W, strain WHI5 (second series), active compounds read low 1.01 | [7] 0.998

CCOC(=O)c1ccc(Oc2ncc(C(F)(F)F)cc2Cl)cc1
inactive: [2] 1.04 | locus YBR229C, strain ROT2, active compounds read low 0.995 | locus YDL101C, strain DUN1, active compounds read low 0.957 | locus YDR150W, strain NUM1, active compounds read low 1 | locus YEL061C, strain CIN8, active compounds read low 0.996 | locus YGR078C, strain PAC10, active compounds read low 0.993 | [1] 0.829 | locus YHR087W, strain rtc3, active compounds read low 0.987 | locus YJR043C, strain POL32, active compounds read low 0.98 | [3] 0.917 | locus YLR039C, strain RIC1, active compounds read low 0.889 | locus YLR058C, strain SHM2 (second series), active compounds read low 0.975 | locus YLR085C, strain ARP6, active compounds read low 1.08 | locus YLR262C, strain YPT6, active compounds read low 0.862 | locus YML094W, strain GIM5, active compounds read low 1.04 | locus YMR219W, strain ESC1, active compounds read low 0.992 | locus YMR263W, strain SAP30, active compounds read low 0.988 | [4] 0.68 | [5] 1.01 | locus YNL298W, strain CLA4 (second series), active compounds read low 0.985 | [6] 0.986 | locus YNR030W, strain Alg12, active compounds read low 0.974 | [7] 1.08 | locus YPL241C, strain CIN2, active compounds read low 0.862 | locus YPR135W, strain CTF4, active compounds read low 1.17

— PubChem BioAssay AID1159580 (chemical genetic matrix, 2015)
